Laboratory results from PubChem BioAssay (EPA / NIEHS).
Values joined by “and” are separate entries in the source; they are usually repeats but may differ in a detail not shown here. Equal values may be shown once. Where a structure was tested more than once in an assay, its records may differ in their call. Active and inactive are the calls of the source. How the source made its calls: active means hit-call score of the fitted dose curve at least 0.9, where 1 is the maximum; inactive means score below 0.9.

Legend:
[1] = read-out: Thrombomodulin, THBD (gene 7056); assay: BSK_CASM3C_Thrombomodulin: BioMAP Diversity Plus: CASM3C Assay for Thrombomodulin Biomarker Activity (AID 2283051); details: primary human coronary artery smooth muscle cells; actives raise or lower the signal;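 further: thrombomodulin protein level measured by ELISA 24 h after dosing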
[2] = read-out: Tissue Factor, F3 (gene 2152); assay: BSK_CASM3C_TissueFactor: BioMAP Diversity Plus: CASM3C Assay for Tissue Factor Biomarker Activity (AID 2283052); details: primary human coronary artery smooth muscle cells; actives raise or lower the signal;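 further: cell surface tissue factor protein level read by ELISA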
[3] = read-out: Interferon-gamma inducible Protein 10 (IP10), CXCL10 (gene 3627); assay: BSK_hDFCGF_IP10: BioMAP Diversity Plus: hDFCGF Assay for Interferon-gamma inducible Protein 10 (IP10) Biomarker Activity (AID 2283053); details: primary human foreskin fibroblasts; actives raise or lower the signal
Procedure, shortened: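 Primary foreskin fibroblasts, human; 24 h compound exposure; IP-10 by ELISA; bidirectional fit vs DMSO.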

[4] = read-out: Urokinase-type plasminogen activator receptor (uPAR), PLAUR (gene 5329); assay: BSK_CASM3C_uPAR: BioMAP Diversity Plus: CASM3C Assay for Urokinase-type plasminogen activator receptor (uPAR) Biomarker Activity (AID 2283054); details: primary human coronary artery smooth muscle cells; actives raise or lower the signal;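 further: cell-surface uPAR protein level quantified by ELISA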
[5] = read-out: Vascular cell adhesion molecule 1 (VCAM1), VCAM1 (gene 7412); assay: BSK_CASM3C_VCAM1: BioMAP Diversity Plus: CASM3C Assay for Vascular cell adhesion molecule 1 (VCAM1) Biomarker Activity (AID 2283055); details: primary human coronary artery smooth muscle cells; actives raise or lower the signal;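 further: VCAM-1 protein level quantified by ELISA on the cells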
[6] = read-out: Collagen III, COL3A1 (gene 1281); assay: BSK_hDFCGF_CollagenIII: BioMAP Diversity Plus: hDFCGF Assay for Collagen III Biomarker Activity (AID 2283056); details: primary human foreskin fibroblasts; actives raise or lower the signal
Procedure, shortened: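 Human foreskin primary fibroblasts were exposed to test chemicals for 24 h, after which collagen III was quantified by ELISA. Activity was fitted bidirectionally against DMSO as negative control and baseline.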

[7] = read-out: Epidermal growth factor receptor (EGFR), EGFR (gene 1956); assay: BSK_hDFCGF_EGFR: BioMAP Diversity Plus: hDFCGF Assay for Epidermal growth factor receptor (EGFR) Biomarker Activity (AID 2283057); details: primary human foreskin fibroblasts; actives raise or lower the signal
Procedure, shortened: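 hDFCGF system, primary human foreskin fibroblasts; compound 24 h; EGFR measured by ELISA; DMSO = negative control/baseline; bidirectional fitting.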

[8] = BSK_hDFCGF_Proliferation: Cell Proliferation Assessment in the BioMAP Diversity Plus: hDFCGF Assay (AID 2283059); details: primary human foreskin fibroblasts;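 further: curves fitted for both rise and fall of signal versus DMSO baseline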
Procedure, shortened: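 This proliferation readout used SRB total-protein staining of human foreskin fibroblasts […], normalized to DMSO with bidirectional curve fitting.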

[9] = read-out: Macrophage colony-stimulating factor (MCSF), CSF1 (gene 1435); assay: BSK_hDFCGF_MCSF: BioMAP Diversity Plus: hDFCGF Assay for Macrophage colony-stimulating factor (MCSF) Biomarker Activity (AID 2283060); details: primary human foreskin fibroblasts; actives raise or lower the signal
Procedure, shortened: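 Human foreskin primary fibroblasts were treated with test chemical for 24 h, and M-CSF was then measured by ELISA. Data were fitted bidirectionally against DMSO as the negative control and activity baseline.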

[10] = BSK_hDFCGF_SRB: Viability Assessment in the BioMAP Diversity Plus: hDFCGF Assay (AID 2283061); details: primary human foreskin fibroblasts;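 further: cells exposed to compound for 24 h before the read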
Procedure, shortened: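 Human foreskin primary fibroblasts were treated with compound and assessed 24 h after dosing. Total protein was measured by sulforhodamine B staining (0.1% SRB after 10% TCA fixation, 560 nm read) as a cytotoxicity marker, with bidirectional fitting against DMSO baseline.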

[11] = read-out: TIMP metallopeptidase inhibitor 1 (TIMP1), TIMP1 (gene 7076); assay: BSK_hDFCGF_TIMP1: BioMAP Diversity Plus: hDFCGF Assay for TIMP metallopeptidase inhibitor 1 (TIMP1) Biomarker Activity (AID 2283062); details: primary human foreskin fibroblasts; actives raise or lower the signal
Procedure, shortened: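 Primary human foreskin fibroblasts in the hDFCGF system were dosed with compound for 24 h, then TIMP-1 was measured by ELISA. Activity was fitted bidirectionally relative to DMSO control; parallel SRB staining assessed cytotoxicity.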

[12] = read-out: Monokine induced gamma interferon (MIG), CXCL9 (gene 4283); assay: BSK_hDFCGF_MIG: BioMAP Diversity Plus: hDFCGF Assay for Monokine induced gamma interferon (MIG) Biomarker Activity (AID 2283063); details: primary human foreskin fibroblasts; actives raise or lower the signal
Procedure, shortened: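 ELISA read-out of MIG from primary human dermal fibroblasts 24 h post-dosing. Gain or loss of signal fitted bidirectionally, DMSO as baseline.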

[13] = read-out: Matrix Metallopeptidase 1 (MMP1), MMP1 (gene 4312); assay: BSK_hDFCGF_MMP1: BioMAP Diversity Plus: hDFCGF Assay for Matrix Metallopeptidase 1 (MMP1) Biomarker Activity (AID 2283064); details: primary human foreskin fibroblasts; actives raise or lower the signal
Procedure, shortened: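 hDFCGF primary fibroblasts (human foreskin); chemical added; 24 h; MMP1 by ELISA; bidirectional fit vs DMSO.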

[14] = read-out: Plasminogen activator inhibitor-1 (PAI1), SERPINE1 (gene 5054); assay: BSK_hDFCGF_PAI1: BioMAP Diversity Plus: hDFCGF Assay for Plasminogen activator inhibitor-1 (PAI1) Biomarker Activity (AID 2283066); details: primary human foreskin fibroblasts; actives raise or lower the signal
Procedure, shortened: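 Primary dermal fibroblasts (human foreskin), hDFCGF system; compound 24 h; PAI-1 by ELISA; bidirectional fit vs DMSO control.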

[15] = read-out: Intercellular Adhesion Molecule 1 (ICAM1), ICAM1 (gene 3383); assay: BSK_KF3CT_ICAM1: BioMAP Diversity Plus: KF3CT Assay for Intercellular Adhesion Molecule 1 (ICAM1) Biomarker Activity (AID 2283067); details: primary human keratinocytes with fibroblasts; actives raise or lower the signal
Procedure, shortened: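 Human keratinocyte plus foreskin fibroblast primary co-culture was exposed to chemical for 24 h. ICAM-1 was then quantified by ELISA, and the data were fit bidirectionally against DMSO as the negative control and baseline.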

[16] = BSK_KF3CT_SRB: Viability Assessment in the BioMAP Diversity Plus: KF3CT Assay (AID 2283069); details: primary human keratinocytes with fibroblasts;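 further: fitted for both signal gain and loss against DMSO baseline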
Procedure, shortened: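 Keratinocytes co-cultured with foreskin fibroblasts (human primary); chemical added, 24 h; fix 10% TCA, stain 0.1% SRB, A560. Bidirectional fit vs DMSO.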

[17] = read-out: Interleukin-1 alpha (IL1a), IL1A (gene 3552); assay: BSK_KF3CT_IL1a: BioMAP Diversity Plus: KF3CT Assay for Interleukin-1 alpha (IL1a) Biomarker Activity (AID 2283070); details: primary human keratinocytes with fibroblasts; actives raise or lower the signal
Procedure, shortened: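 Chemicals were dosed onto co-cultured human keratinocytes and foreskin fibroblasts, IL-1a was quantified by ELISA at 24 h, and activity was fitted in both directions relative to DMSO controls.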

[18] = read-out: Interleukin-8 (IL8), CXCL8 (gene 3576); assay: BSK_hDFCGF_IL8: BioMAP Diversity Plus: hDFCGF Assay for Interleukin-8 (IL8) Biomarker Activity (AID 2283058); details: primary human foreskin fibroblasts; actives raise or lower the signal
Procedure, shortened: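 hDFCGF human dermal fibroblasts; 24 h chemical exposure; IL-8 by ELISA; bidirectional curve fit vs DMSO baseline; gain or loss of signal scored.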

[19] = read-out: Vascular cell adhesion molecule 1 (VCAM1), VCAM1 (gene 7412); assay: BSK_hDFCGF_VCAM1: BioMAP Diversity Plus: hDFCGF Assay for Vascular cell adhesion molecule 1 (VCAM1) Biomarker Activity (AID 2283065); details: primary human foreskin fibroblasts; actives raise or lower the signal;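 on AC50: VCAM-1 protein level quantified by ELISA after 24 h chemical exposure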
Procedure, shortened: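 Primary human foreskin fibroblasts (hDFCGF system) were dosed with chemical and VCAM-1 was measured by ELISA 24 h later. Bidirectional curve fitting used DMSO as negative control and activity baseline.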

[20] = read-out: Interferon-gamma inducible Protein 10 (IP10), CXCL10 (gene 3627); assay: BSK_KF3CT_IP10: BioMAP Diversity Plus: KF3CT Assay for Interferon-gamma inducible Protein 10 (IP10) Biomarker Activity (AID 2283068); details: primary human keratinocytes with fibroblasts; actives raise or lower the signal
Procedure, shortened: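 Signal is secreted/surface IP-10 by ELISA in a human primary skin co-culture of keratinocytes and foreskin fibroblasts, taken 24 h post-dosing; DMSO served as negative control.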

## C=CCC1=C(C)[C@@H](OC(=O)[C@@H]2[C@@H](C=C(C)C)C2(C)C)CC1=O
[1]
  outcome: inactive
[2]
  outcome: inactive
[3]
  AC50: 32.6 µM (active)
[4]
  outcome: inactive
[5]
  outcome: inactive
[6]
  AC50: 30.9 µM (active)
[7]
  AC50: 32.4 µM (active)
[8]
  AC50: 33.1 µM (active)
[9]
  AC50: 32.2 µM (active)
[10]
  AC50: 34.9 µM (active)
[11]
  AC50: 32.1 µM (active)
[12]
  AC50: 31.6 µM (active)
[13]
  AC50: 31 µM (active)
[14]
  AC50: 36.6 µM (active)
[15]
  outcome: inactive
[16]
  AC50: 20 µM (active)
[17]
  outcome: inactive

## C=CCC1=C(C)C(OC(=O)C2C(C=C(C)C)C2(C)C)CC1=O (stereo unspecified)
[1]
  AC50: 16.6 µM (active) and 26.3 µM (active) and 21 µM (active)
  outcome: inactive
[2]
  outcome: inactive
[4]
  outcome: inactive
[5]
  AC50: 32.5 µM (active)
  outcome: inactive
[6]
  AC50: 21 µM (active) [middle of 4 runs]
[7]
  outcome: inactive
[18]
  AC50: 40.3 µM (active) [middle of 4 runs]
[8]
  AC50: 16.5 µM (active) [middle of 4 runs]
[9]
  AC50: 31.2 µM (active) and 38.4 µM (active) and 29.1 µM (active)
[10]
  AC50: 32.4 µM (active) [middle of 4 runs]
[11]
  AC50: 33.9 µM (active) [middle of 4 runs]
[12]
  AC50: 38.9 µM (active) [middle of 4 runs]
[13]
  AC50: 35.6 µM (active) [middle of 4 runs]
[19]
  AC50: 28.7 µM (active) [middle of 4 runs]
[14]
  AC50: 30.4 µM (active) and 38.4 µM (active) and 38.8 µM (active)
[15]
  outcome: inactive
[16]
  AC50: 34.7 µM (active) and 25.5 µM (active)
  outcome: inactive
[17]
  AC50: 34.3 µM (active) and 38.6 µM (active)
  outcome: inactive

## CS/C(C)=N/OC(=O)N(C)SN(C)C(=O)O/N=C(\C)SC
[1]
  outcome: inactive
[2]
  outcome: inactive
[3]
  AC50: 8.62 µM (active)
[4]
  AC50: 31.5 µM (active)
[5]
  AC50: 30.8 µM (active)
[6]
  outcome: inactive
[7]
  outcome: inactive
[18]
  outcome: inactive
[8]
  AC50: 3.73 µM (active)
[9]
  outcome: inactive
[10]
  AC50: 11.7 µM (active)
[11]
  outcome: inactive
[12]
  AC50: 11 µM (active)
[13]
  outcome: inactive
[14]
  AC50: 12 µM (active)
[15]
  AC50: 11.1 µM (active)
[16]
  AC50: 12.5 µM (active)
[17]
  AC50: 17.8 µM (active)

## CCNc1nc(Cl)nc(NC(C)C)n1
[1]
  outcome: inactive
[2]
  outcome: inactive
[3]
  outcome: inactive
[4]
  AC50: 20 µM (active)
[5]
  outcome: inactive
[6]
  outcome: inactive
[7]
  outcome: inactive
[18]
  outcome: inactive
[8]
  outcome: inactive
[9]
  outcome: inactive
[10]
  outcome: inactive
[11]
  outcome: inactive
[12]
  outcome: inactive
[13]
  outcome: inactive
[19]
  outcome: inactive
[14]
  outcome: inactive
[15]
  outcome: inactive
[16]
  outcome: inactive
[17]
  outcome: inactive

## Cc1c(F)c(F)c(COC(=O)C2C(/C=C(\Cl)C(F)(F)F)C2(C)C)c(F)c1F (stereo unspecified)
[1]
  AC50: 14 µM (active)
[2]
  outcome: inactive
[4]
  outcome: inactive
[5]
  outcome: inactive
[6]
  outcome: inactive
[7]
  outcome: inactive
[18]
  outcome: inactive
[8]
  AC50: 10.8 µM (active)
[9]
  AC50: 3.03 µM (active)
[10]
  outcome: inactive
[11]
  outcome: inactive
[12]
  outcome: inactive
[13]
  AC50: 1.22 µM (active)
[14]
  outcome: inactive
[15]
  outcome: inactive
[20]
  outcome: inactive
[16]
  outcome: inactive
[17]
  outcome: inactive

## CNC(=O)ON=CC(C)(C)SC
[1]
  outcome: inactive
[2]
  outcome: inactive
[4]
  AC50: 0.148 µM (active)
[5]
  outcome: inactive
[6]
  outcome: inactive
[7]
  outcome: inactive
[18]
  outcome: inactive
[8]
  outcome: inactive
[9]
  outcome: inactive
[10]
  outcome: inactive
[11]
  outcome: inactive
[12]
  outcome: inactive
[13]
  outcome: inactive
[14]
  outcome: inactive
[15]
  outcome: inactive
[16]
  outcome: inactive
[17]
  AC50: 1.34 µM (active)
